HT1080NT lethal: qHTS for induction of synthetic lethality in tumor cells producing 2HG: qHTS for the HT-1080-NT fibrosarcoma cell line; HT-1080-NT fibrosarcoma viability, CellTiter-Glo ATP luminescence, 48 h; 1.6% of 360,000 active; Potency, µM (doses to about 46.1 µM), inactives show top-dose activity, negative = less viability, hits mostly cytotoxic;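 also: NT is the 2HG producing partner of a matched IDH1 knockdown line; potency is read from the fitted curve at half-maximal effect; 0% = DMSO-treated cells and -100% = media-only wells without cells; nearly all actives have a fitted effect of over 55% in size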
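Viability of the 2HG-overproducing fibrosarcoma line after 48 hours of compound exposure at 37 degrees C was determined by luminescence with CellTiter-Glo, and concentration-effect curves were then fitted and categorized.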
ELG1 repair inh: qHTS screen for small molecules that inhibit ELG1-dependent DNA repair in human embryonic kidney (HEK293T) cells expressing luciferase-tagged ELG1 | HEK293T ELG1-luciferase reporter, luminescence, 16 h; DNA damage induced by 5-fluorouridine | Potency, µM (series often up to 46.1 µM), for inactives: top-dose activity change, negative = inhibition, actives largely listed as inhibitors | 2.3% of 330,000 active | AID 504467, 2011; also: potency is read from the fitted curve at half-maximal effect; nearly all actives have a fitted effect of over 55% in size
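Step one: seed 2,000 cells per well. Step two: pin-transfer compound or DMSO alongside 5-fluorouridine. Step three: incubate 16 hr, 37 °C, 5% CO2. Step four: add ONE-Glo, wait 30 min, read luminescence.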
DT40 TDP1 CPT: qHTS for Inhibitors of human tyrosyl-DNA phosphodiesterase 1 (TDP1): qHTS in cells in presence of CPT; chicken DT40 Tdp1-/-;hTDP1 cells + 20 nM CPT, ATP luminescence, 48 h; Potency, µM (top dose mostly 46.2 µM), for the others: at the top dose activity change, negative = growth inhibition, hits mostly inhibitors; 12% of 420,000 active; also: potency is read from the fitted curve at half-maximal effect; nearly all actives have a fitted effect of over 55% in size
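Cell growth measured by CellTiter-Glo luminescence after a minimum 48 h, 37 C compound exposure with 20 nM CPT in Tdp1-knockout DT40 cells stably expressing hTDP1, seeded 400/well; qHTS titration format.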
IL-1B inflam inh: qHTS for Inhibitors of Inflammasome Signaling: IL-1-beta AlphaLISA Primary Screen. THP-1 LPS/ATP IL-1B secretion, AlphaLISA, 16 h; active compounds read low. 4.7% of 360,000 active. activity change, % at 57.5 µM; in the data active = activity change below about -50%; inconclusive = mostly about -30% to -49%
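Secreted IL-1B measured by AlphaLISA bead assay after 16 h compound exposure of THP-1 cells; compounds (final up to 57.5 uM) added 1 h before LPS (250 ng/mL) and ATP (1.25 mM) stimulation; lower signal means less secretion.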
TDP1 cell noCPT: qHTS for Inhibitors of human tyrosyl-DNA phosphodiesterase 1 (TDP1): qHTS in cells in absence of CPT | DT40 Tdp1-/- hTDP1 cells, no CPT, ATP luminescence, 48 h | Potency, µM (highest dose often 46.2 µM), inactives show at the top dose activity change, negative = growth inhibition, actives largely listed as inhibitors | 15% of 420,000 active | AID 686978, 2013; also: potency is read from the fitted curve at half-maximal effect; nearly all actives have a fitted effect of over 55% in size
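Growth of hTDP1-complemented DT40 Tdp1-knockout cells is measured by ATP luminescence after at least 48 hr compound exposure at 37 °C, with DMSO substituting for the 20 nM CPT used in the parallel screen.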
HT1080 IDH1KD tx: qHTS for induction of synthetic lethality in tumor cells producing 2HG: qHTS for the HT-1080-IDH1KD cell line; HT-1080 IDH1 knockdown viability, ATP luminescence, 48 h; Potency, µM (series often up to 46.1 µM), for inactives: at the top dose activity, negative = toxicity, hits mostly cytotoxic; 2% of 360,000 active; AID 686971, 2013;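 also: potency is read from the fitted curve at half-maximal effect; 0% = DMSO wells and -100% = cell-free medium wells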
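Viability of IDH1-knockdown HT-1080 fibrosarcoma cells was assessed by CellTiter-Glo after 48 h at 37 °C with titrated compound; concentration-effect curves were classified by fit quality and response size.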
* marks the source's active call; other numbers are inactive results; u = inconclusive; x = no result given. An excerpt weighted towards active compounds, which were near 19% of everything screened. Unless noted, calls follow the shape of the dose curve; as a rule, active = well fitted curve in the direction sought with a large enough effect; inconclusive = small, poorly fitted or top-dose-only effect, or another doubt; inactive = no such curve, though single readings can be large; an effect the other way counts as inactive or inconclusive. Unless noted, % is scaled to controls: 0 for no effect and ±100 for the full control effect.

SMILES	HT1080NT lethal	ELG1 repair inh	DT40 TDP1 CPT	IL-1B inflam inh	TDP1 cell noCPT	HT1080 IDH1KD tx
Nc1nc(N)c2nc(-c3ccccc3)c(N)nc2n1	2.3µM*	u	15µM*	41	2.1µM*	2.9µM*
COc1cccc(CNC(=O)c2cnn(-c3ncc4c(n3)-c3ccccc3CCC4)c2C)c1OC	x	x	u	x	-22%	x
CCc1ccc(NC(=O)Cn2c(=O)nc(-c3ccccc3F)c3cc(Cl)ccc32)cc1	x	x	-1%	x	-25%	x
OC(c1ccccc1)(c1nc(-c2csc3ccccc23)cs1)C(F)(F)F (stereo not drawn)	u	x	u	-9	u	u
O=C(Nc1ccccc1C(=O)N1CCCCC1)c1ccc(Cl)cc1Cl	10%	0%	-1%	10	-17%	12%
COc1cccc(CNC(=O)CCn2cnc3ccccc3c2=O)c1	x	x	-7%	x	-8%	x
Cc1nn(C)c2c1c(C(F)(F)F)cc(=O)n2C(C)C(=O)NCCc1ccccc1 (stereo not drawn)	x	x	0.18µM*	x	-83%	x
COc1cc(C(=O)NCC(c2cccs2)N2CCOCC2)ccc1OCc1ccccc1 (stereo not drawn)	-2%	x	u	-26	u	-12%
COc1ccc(CNC(=O)CSc2n[nH]c(C)c2[N+](=O)[O-])cc1	9%	20%	4%	-1	-1%	6%
Cc1ccc(-c2nnc(SCC(=O)N/N=C/c3ccc(C)s3)n2-c2ccccc2)cc1	u	23µM*	u	-23	18µM*	u
O=S(=O)(Nc1ccc2c(c1)nc1n2CCN(Cc2ccccc2)C1)c1ccc(Cl)cc1	-24%	u	18µM*	-55*	15µM*	-27%
COc1ccc(-c2noc(-c3ccc(N4CCCC4)c([N+](=O)[O-])c3)n2)cc1OC	x	x	u	x	-16%	x
COc1ccc(Oc2ncc3ncc(=O)n(C)c3n2)cc1	x	x	-4%	x	u	x
CC(=O)C1=C(O)C(=O)N(Cc2ccccc2)C1c1ccco1 (stereo not drawn)	9%	2%	4%	-1	2%	2%
Brc1ccccc1-c1nnc2sc(-c3ccc4c(c3)OCCO4)nn12	x	u	12µM*	u	23µM*	x
Cc1ccc2nsnc2c1NC(=O)c1ccc([N+](=O)[O-])cc1	u	16µM*	-25%	48	u	u
COc1ccc(-c2cc(C(=O)NCCN3CCOCC3)c3ccccc3n2)cc1	-3%	22%	-24%	-12	u	-18%
CCOc1ccc(-c2cn3c(n2)sc2cc(C(=O)NCCCN(CC)CC)ccc23)cc1	x	x	0.73µM*	x	0.82µM*	x
O=C(Nc1ccc(O)c(-c2nc3ccccc3o2)c1)C1(c2ccc(Br)cc2)CCCC1	10%	9%	u	2	13µM*	6%
CCCCn1c(SCc2ccc(Cl)cc2)nc2c1c(=O)[nH]c(=O)n2C	-22%	u	13µM*	1	13µM*	u
c1ccc2c(OCCCN3CCCCCC3)cccc2c1	u	-13%	29µM*	u	23µM*	-4%
Cc1ccc(S(=O)(=O)N2CCC(=O)N([C@H](COCc3ccc(Cl)cc3Cl)Cc3ccccc3)CC2)cc1	12%	x	u	7	23µM*	8%
CCCn1c(N)c(N(CCOC)C(=O)c2ccc(N(C)S(=O)(=O)c3ccc(C)cc3)cc2)c(=O)[nH]c1=O	2%	u	-10%	10	-83%	2%
Cc1c(OCC(=O)N(C)C)ccc2c3c(c(=O)oc12)CCCCC3	1%	-7%	-16%	-2	u	1%
C=C(CC)C(=O)c1ccc(OCC(=O)O)c(Cl)c1Cl	18µM*	-13%	17µM*	-94*	18µM*	23µM*
SMILES	HT1080NT lethal	ELG1 repair inh	DT40 TDP1 CPT	IL-1B inflam inh	TDP1 cell noCPT	HT1080 IDH1KD tx
CCN(C(=O)c1ccc2c(=O)n3c(nc2c1)CCCCC3)c1ccccc1C	-3%	u	u	18	u	14%
CC(=O)C1=C(C)NC(SCC(=O)Nc2nc3ccccc3s2)=C(C#N)C1c1ccc(Cl)cc1 (stereo not drawn)	-21%	u	u	-3	18µM*	-3%
Cc1ccc(NC(=O)Cn2cnc3c(oc4ccccc43)c2=O)cc1Cl	x	x	1%	x	-1%	x
COc1ccc(-c2ccc(NS(=O)(=O)c3ccccc3Cl)cc2)nn1	x	x	21µM*	x	18µM*	x
CCc1nc2c(OCCn3cccc3)cccn2c1N(C)C(=O)c1ccc(C)cc1	15%	x	u	7	-26%	6%
O=c1c(S(=O)(=O)c2ccc(Cl)cc2)cn(Cc2cccc(F)c2)c2ccc(F)cc12	-4%	-15%	u	0	u	1%
CN1CCN(C2=Cc3ccc(Cl)cc3Sc3ccc(F)cc32)CC1	u	-21%	23µM*	-71*	21µM*	u
CC(=O)N/C(=C/c1ccccc1)c1sc2ccccc2[n+]1CCCCI	x	x	20µM*	x	11µM*	x
O=C(c1ccco1)[C@@H]1[C@@H]2C(=O)N(c3ccc(F)cc3)C(=O)[C@@H]2[C@H]2C=Cc3ccccc3N21	-15%	9%	6.5µM*	-18	18µM*	-14%
C=C1C(=O)OC2C[C@@]3(C)CCCC(C)C3=CC12 (stereo partly drawn)	x	x	u	x	10µM*	x
Cc1ccc(CNC(=O)Cn2cc(C(=O)c3ccc(Cl)cc3)c(=O)c3ccc(C)nc32)cc1	x	x	16µM*	x	16µM*	x
COc1ccc(C[C@H]2COC(=O)[C@@H]2Cc2ccc(OC3OC(CO)C(O)C(O)C3O)c(OC)c2)cc1OC (stereo partly drawn)	-9%	-7%	u	38	21µM*	0%
O=C(c1cc2c(=O)n3ccccc3nc2s1)N1CCN(c2cccc(Cl)c2)CC1	0%	u	u	-12	u	-2%
